Reference: PubChem BioAssay AID624496 (National Center for Advancing Translational Sciences (NCATS), 2012)
Inconclusive results are not listed. Calls of active or inactive are those of the source. The call rests on the fitted dose curve; in most records, active means well fitted inhibition curve with a large enough effect; inconclusive means small, poorly fitted or top-dose-only effect, or another doubt; inactive means no such curve, though single readings can be large or run the other way.

target: D(2) dopamine receptor (Homo sapiens) (UniProt P14416); assay: HTS Assay for Allosteric Antagonists of the Human D2 Dopamine Receptor: SAR in Primary Assay.; details: HEK293 T-REx D2 cells, calcium flux, dopamine EC80 antagonism; activity, negative = inhibition: at 41.8 µM (top of the series) unless noted
Text: Dopamine receptors (DARs) are involved in the etiology and/or therapy of a number of neuropsychiatric and endocrine disorders. For instance, all receptor-based antiparkinsonian drugs work via stimulating the D2 DAR subtype whereas all FDA-approved antipsychotic agents are antagonists of this receptor. […] There are three different types of allosteric modulators that we are seeking, two of which will stimulate or augment receptor signaling, allosteric agonists and potentiators, while the third, allosteric antagonists, will attenuate receptor signaling. The present project is looking for compound antagonism after an EC80 addition of dopamine by tracking calcium flux in a […], inducible Hek293 Trex D2 cell line, which act through an allosteric site. NIH Chemical Genomics Center [NCGC] NIH Molecular Libraries Probe Centers Network [MLPCN] MLPCN Grant: NS064831 Assay Submitter (PI): David Sibley
Freshly passaged cells are plated in 1536 well black, clear bottom plates at a density of 4000 cells/well in 3 ul of complete media containing 1x tetracycline inducer. After an overnight incubation at 30 deg C in 5% CO2, cells are loaded with 2 ul of the no wash Calcium Assay Kit (ABD Bioquest) and incubated at room temperature for 30 to 90 minutes. Agonist read: A 10 cycle (1 second/cycle) baseline measurement is taken and then the FDSS online 1536 pintool delivers 23 nl of compound library (as well as dopamine controls) to the plate. The plate is measured for kinetically at 1 cycle/sec for 180 seconds. Following the 180 second read, 1 ul of an EC80 (negative modulation assay) is delivered by an onboard pipette head. Measurements are taken kinetically for an additional 180 seconds.

D(2) dopamine receptor (Homo sapiens), sequence (P14416 whole entry, looked up): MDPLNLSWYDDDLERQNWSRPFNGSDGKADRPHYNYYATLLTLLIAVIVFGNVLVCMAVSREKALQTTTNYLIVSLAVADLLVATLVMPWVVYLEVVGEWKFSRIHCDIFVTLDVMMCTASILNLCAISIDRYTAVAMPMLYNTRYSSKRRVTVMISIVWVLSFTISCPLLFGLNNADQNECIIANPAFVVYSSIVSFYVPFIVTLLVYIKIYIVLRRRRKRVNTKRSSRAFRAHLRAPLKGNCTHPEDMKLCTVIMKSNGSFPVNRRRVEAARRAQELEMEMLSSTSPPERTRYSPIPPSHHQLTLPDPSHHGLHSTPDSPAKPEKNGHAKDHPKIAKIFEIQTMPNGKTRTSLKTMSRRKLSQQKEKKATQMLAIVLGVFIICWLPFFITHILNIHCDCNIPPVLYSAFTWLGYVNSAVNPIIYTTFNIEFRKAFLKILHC

| Structure (SMILES) | Potency | activity, negative = inhibition |
| --- | --- | --- |
| CCN1C(=O)c2ccccc2S(=O)c2ccc(C(=O)NC(C)c3ccccc3)cc21 (stereo unspecified) | 353 nM (active) |  |
| CCN1C(=O)c2ccccc2S(=O)c2ccc(C(=O)NCc3ccc(C#N)cc3)cc21 (stereo unspecified) | 141 nM (active) |  |
| CN1C(=O)c2ccccc2S(=O)c2ccc(C(=O)NCc3ccccn3)cc21 (stereo unspecified) | 223 nM (active) |  |
| COc1ccc(CNC(=O)c2ccc3c(c2)NC(=O)c2ccccc2S3=O)cc1 (stereo unspecified) | 141 nM (active) |  |
| CCN1C(=O)c2ccccc2S(=O)(=O)c2ccc(C(=O)NCc3ccc(OC)cc3)cc21 |  | -113% |
| CCN1C(=O)c2ccccc2[S@](=O)c2ccc(C(=O)NCc3ccc(F)cc3)cc21 | 353 nM (active) |  |
| CN1C(=O)c2ccccc2S(=O)c2ccc(C(=O)NCCN3CCCC3)cc21 (stereo unspecified) | 280 nM (active) |  |
| CCN1C(=O)c2ccccc2[S@](=O)c2ccc(C(=O)NCc3ccc(OC)cc3)cc21 | 8870 nM (active) |  |
| CCN1C(=O)c2ccccc2[S@@](=O)c2ccc(C(=O)NCc3ccc(OC)cc3)cc21 |  | -112% |
| CN1C(=O)c2ccccc2S(=O)c2ccc(C(=O)NCCN3CCCCC3)cc21 (stereo unspecified) | 112 nM (active) |  |
| CCN1C(=O)c2ccccc2S(=O)c2ccc(C(=O)N(C)Cc3ccc(OC)cc3)cc21 (stereo unspecified) |  | -112% [at 4.65 µM] |
